From PubChem BioAssay AID1434 (Sanford-Burnham Center for Chemical Genomics, 2008)
Where “and” joins values, the source holds several entries; their conditions need not be identical. Identical values can stand only once. The campaign covered roughly 220,000 compounds. About 1,600 (0.73%) were called active.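 Rule for the calls: active = mean inhibition across duplicate retests at 20 µM reaching about 50% (limit read from the data); inactive = the rest, inconclusive results apart.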 Only a selection was taken, and actives are over-represented in it overall.

Biological target: Runt-related transcription factor 1 (Homo sapiens) + Core-binding factor subunit beta (Homo sapiens) (UniProt Q01196+Q13951)
Experiment: disruptors of Runt domain/CBFb-SMMHC interaction – biochemical, FRET, Cerulean-Runt, Venus-CBFb-SMMHC, uHTS, primary screen (AID 1434);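 note: 0% = DMSO wells and 100% = wells with excess untagged CBFb-SMMHC; inhibitors lower the FRET ratio by blocking Runt binding to CBFb-SMMHC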
Conditions: Cerulean-Runt/Venus-CBFb-SMMHC FRET ratio 530/480, 1 h, at 20 µM, stronger effect = higher value

Chain of Runt-related transcription factor 1 (Homo sapiens) + Core-binding factor subunit beta (Homo sapiens) (Q01196 whole entry, looked up, the tested form may be a part): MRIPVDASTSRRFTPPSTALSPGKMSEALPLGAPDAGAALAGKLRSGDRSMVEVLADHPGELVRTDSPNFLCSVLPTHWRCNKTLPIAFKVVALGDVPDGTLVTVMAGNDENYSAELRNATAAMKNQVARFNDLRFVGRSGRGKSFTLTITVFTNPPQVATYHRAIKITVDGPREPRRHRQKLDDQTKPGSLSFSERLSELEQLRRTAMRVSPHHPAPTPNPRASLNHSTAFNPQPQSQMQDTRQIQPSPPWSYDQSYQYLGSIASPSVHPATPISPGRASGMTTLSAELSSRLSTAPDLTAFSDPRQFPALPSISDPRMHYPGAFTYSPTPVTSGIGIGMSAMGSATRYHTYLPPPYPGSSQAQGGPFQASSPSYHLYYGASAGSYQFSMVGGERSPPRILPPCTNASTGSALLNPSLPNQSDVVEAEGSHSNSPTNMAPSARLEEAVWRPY
Chain of Runt-related transcription factor 1 (Homo sapiens) + Core-binding factor subunit beta (Homo sapiens) (Q13951 whole entry, looked up, the tested form may be a part): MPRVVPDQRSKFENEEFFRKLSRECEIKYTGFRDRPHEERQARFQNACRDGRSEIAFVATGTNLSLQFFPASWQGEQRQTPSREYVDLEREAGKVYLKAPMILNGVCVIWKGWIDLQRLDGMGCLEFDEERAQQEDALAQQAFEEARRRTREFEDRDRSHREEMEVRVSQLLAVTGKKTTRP

SMILES | inhibition | inhibition (retest duplicate average)
C/C(N)=C(/C#N)C(=O)COC(=O)C1CCN(C(=O)c2ccc(Cl)cc2)CC1 | 0.8% (inactive) | 
O=C(C1CCCO1)N1CCN(C(=S)NC2CC2)CC1 (stereo not drawn) | -0.8% (inactive) | 
COc1ccc(S(=O)(=O)Nc2ccc3oc(C)c(C(C)=O)c3c2)cc1 | -0.7% (inactive) | 
CCCCCCCC[n+]1cccc(C(=O)N2c3c(nc(N)[nH]c3=O)NC(C)C2C)c1 (stereo not drawn) | 3.4% (inactive) | 
COc1ccc2oc(=O)c(C(=O)O)cc2c1 | 1.6% (inactive) | 
O=C(Nc1nccs1)c1cc(S(=O)(=O)N2CCOCC2)c(Cl)cc1Cl | -1% (inactive) | 
O=C(O)CC/C(=N\NC(=O)c1ccc(F)cc1)c1ccc(Br)cc1 | -4.7% (inactive) | 
CC(=O)c1cc(C#N)c(N2CCCCC2)nc1C | -1.4% (inactive) | 
COc1ccc(CCN=C2SCC(=O)N2Cc2ccccc2)cc1OC | -0.6% (inactive) | 
O=c1[nH]c2ccccc2n2c(-c3ccccc3)nnc12 | 67.5% (active) | 61.3%
CCOC(=O)c1cc2c(=O)n3ccccc3nc2n(CC(C)C)c1=NC(=O)c1c(-c2c(F)cccc2Cl)noc1C | 81% (active) | 58.3%
CC(=O)N1CCN(S(=O)(=O)c2cccc(C(=O)NC3CCC(C)CC3)c2)CC1 (stereo not drawn) | 4.4% (inactive) | 
CN(C)c1nc(N)nc(Cn2nnc(-c3ccc(C(F)(F)F)cc3)n2)n1 | 1.3% (inactive) | 
CCN(CC)c1ccc2cc(C(=O)O)c(=O)oc2c1 | 77.6% (active) | 71.5%
COCCCn1c(CCC(=O)O)ccc1-c1ccc(F)cc1 | 26.6% (inactive) | 
COc1ccc(C2CC(c3cccs3)=NN2c2ccccc2)cc1 (stereo not drawn) | 91% (active) | 53.7%
CC(C)(C)C(=O)Nc1c(Br)c(C2CC2)nn1-c1ccccc1 | 2.4% (inactive) | 
O=c1[nH]c(=S)[nH]c2[nH]c(=S)[nH]c12 | 45.1% (inactive) | 
CCN(CC)c1ccc2oc(=O)c(C)nc2c1 | -81.6% (inactive) | 
N#Cc1cnn2cc(CCN3CCOCC3)c(-c3ccc(F)cc3)nc12 | -1.8% (inactive) | 
O=c1c(Cl)c(NCc2ccc(F)cc2Cl)cnn1C12CC3CC(CC(C3)C1)C2 | 3.5% (inactive) | 
CCOC(=O)c1cc2n(c1N)-c1ccccc1C2=O | 2.2% (inactive) | 
Cc1[nH]c2ccccc2c1/C=N/NC(=O)CNC(=O)c1ccc2c(c1)OCO2 | 1.7% (inactive) | 
CCOc1ccc2nc(NCCNS(=O)(=O)c3ccccc3)c(C#N)cc2c1 | 34% (inactive) | 

SMILES | inhibition | inhibition (retest duplicate average)
COc1c(O)ccc2c1CN1CCc3cc4c(cc3C1C2)OCO4 (stereo not drawn) | 78% (active) | 110%
COc1cc(C(=O)NC(=S)NCc2ccco2)cc(OC)c1OC | 1.1% (inactive) | 
COCCCn1c(-c2cccs2)nc2nc3ccccc3nc21 | 87.7% (active) | 99.9%
CCOC(=O)C1CCN(C(=O)C2(NC(=O)Nc3cccc(F)c3)CCCCC2)CC1 | -6.4% (inactive) | 
COc1ccc(CCNC(=O)Cn2c(=O)n(CC3CCCO3)c(=O)c3ccccc32)cc1OC (stereo not drawn) | -0.7% (inactive) | 
COc1ccc(-n2cnc3cc(C(=O)NC4CCCC4)ccc32)cc1 | 0.8% (inactive) | 
c1ccc(-n2nnnc2-c2cccnc2)cc1 | -4.7% (inactive) | 
CCCCN(C(=O)/C=C/c1ccco1)c1c(N)n(CC(C)C)c(=O)[nH]c1=O | 8.5% (inactive) | 
COCCC(=O)Nc1ccc2c(c1)CN(C(=O)CCOC)CC2 | -1% (inactive) | 
c1ccc(-c2cc3c(NCC4COc5ccccc5O4)ncnc3s2)cc1 (stereo not drawn) | 8.3% (inactive) | 
COCCCNC(=S)NC(=O)c1ccc([N+](=O)[O-])cc1 | 4.6% (inactive) | 
Cc1cc2oc(=O)cc(CN3CCN(S(=O)(=O)c4cccs4)CC3)c2cc1C(C)C | -6.5% (inactive) | 
CSc1c(SCc2ccccc2)cnn(Cc2ccccc2)c1=O | 59% (active) | 54.5%
NC(=O)C1(C(N)=O)OC1c1ccc(Cl)cc1Cl (stereo not drawn) | 1% (inactive) | 
COc1ccc(OCCNS(=O)(=O)Cc2ccccc2)cc1 | 2.9% (inactive) | 
O=c1c(-c2ccccc2)coc2cc(O)ccc12 | -4.05% (inactive) | 
CSc1sc(C)cc1C1C(C#N)=C(N)N(c2cccnc2)C2=C1C(=O)CCC2 (stereo not drawn) | 76.1% (active) | 73.7%
O=C(CCc1n[nH]c(=O)[nH]c1=O)N/N=C/c1ccc(Br)o1 | -0.8% (inactive) | 
CCN1C(=O)/C(=C2/Sc3ccccc3N2CCCS(=O)(=O)O)SC1=S | 82.6% (active) and 93.8% (active) | 113% and 124%
CCN(CC)CCC(c1cc(OC)c(OC)c(OC)c1)c1c(OC)cc(OC)c2c(-c3ccccc3)cc(=O)oc12 (stereo not drawn) | 1.1% (inactive) | 
O=C(CNC(=O)OCc1ccccc1)Oc1cc2oc(=O)cc(-c3ccccc3)c2cc1Cl | 78.7% (active) | 71.5%
COc1ccc(N2C(=O)C(O)C2c2ccc(C)cc2)cc1 (stereo not drawn) | 1.6% (inactive) | 
CC(C)C1Nc2c(C(=O)O)cccc2C(Nc2ccccc2C(=O)O)C1(C)C (stereo not drawn) | -10% (inactive) | 
O=C(CCCO)N/N=C/c1cc(Br)ccc1O | 14.5% (inactive) | 
